PP1 counter – blocks human PP1-alpha phosphatase, a PP5 counter-screen | P62136 | purified PP1alpha, OMFP fluorescence | inhibition, % at 6.7 µM | 320,000 tested, 0.9% active;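 active means inhibition above the mean inhibition of all tested compounds plus 3 SD, computed separately for each screening campaign, cut at about 15% in these data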
Target sequence (P62136 whole entry, looked up): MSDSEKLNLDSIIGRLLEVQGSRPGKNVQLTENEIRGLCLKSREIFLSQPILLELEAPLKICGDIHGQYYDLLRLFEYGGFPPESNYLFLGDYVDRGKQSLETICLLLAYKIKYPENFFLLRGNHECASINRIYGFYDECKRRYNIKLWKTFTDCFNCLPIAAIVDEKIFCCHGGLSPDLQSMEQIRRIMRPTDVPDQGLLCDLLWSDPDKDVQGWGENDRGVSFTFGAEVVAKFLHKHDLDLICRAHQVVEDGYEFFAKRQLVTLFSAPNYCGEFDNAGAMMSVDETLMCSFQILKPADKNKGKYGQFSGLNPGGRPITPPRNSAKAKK
PP5 inh – inhibitors of human protein phosphatase 5 (PP5). P53041. purified PP5c, OMFP substrate fluorescence. inhibition, % at 6.7 µM. 320,000 tested, 0.18% active;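 active means inhibition above the campaign's mean inhibition across all tested compounds plus 3 SD, cut at about 9.5% in these data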
Calb FLC – C. albicans growth modulation with fluconazole; C. albicans CaCi-2 (fluconazole-resistant clinical isolate) + fluconazole, Alamar Blue growth, 48 h; growth inhibition, % (concentration not given with the values); 300,000 tested, 0.57% active;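 active means growth inhibition above about 58% in most replicates, limit read from the data, passing the limit was not always enough; inconclusive means exactly half the replicates above a set limit; inactive means most replicates below a set limit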;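 further: all wells also contain fluconazole at 8 µg/ml as a sub-toxic cotreatment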
Mdm2-MdmX inh – inhibitors of human Mdm2/MdmX interaction. AID 485346. inhibition, % at 8 µM. SaOS-2 split-luciferase Mdm2/MdmX complementation, luminescence. 330,000 tested, 3% active;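 active means inhibition of at least 50% at 8 µM in the primary screen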
Beta cell apopt – beta cell apoptosis inhibition; INS-1E cytokine-induced death, ATP luminescence, 48 h; percent of positive-control rescue, neutral wells zero; protection from apoptosis, % (no concentration beside the values); 300,000 tested, 0.8% active; AID 435005;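 active means Every replicate reaches about 75%, or at least half do and their mean reaches it too, limit read from the data; inconclusive means At least half of replicates reach the limit but their mean does not; inactive means Under half of replicates reach the limit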;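 further: higher means more ATP so stronger rescue from cytokine killing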
CSC inhib – cancer stem cell inhibition | cancer stem cell-like cells viability, luminescence | 300,000 tested, 1.1% active | inhibition, % at 7.5 µM; in the data active means inhibition above about 75%; inconclusive means no clear call, values can overlap the other calls; tested in HMLE shEcad cells
Of the large screens only hits and unclear results are named; the others gave an inactive call. A selection: hits, their analogues and other compounds. The true share with any hit is near 4.9%.

Cn1nc(C(F)(F)F)c2cc(C(=O)Nc3ccc(F)cc3)sc21	none
CCCc1ccc(-c2cc(C(=O)N/N=C/c3ccc([N+](=O)[O-])o3)c3ccccc3n2)cc1	PP1 counter 17
Cc1nonc1C(=O)N/N=C/c1ccc([N+](=O)[O-])o1	Calb FLC 82
Cc1cc(C(=O)Cn2nc(C(=O)O)c3ccccc3c2=O)c(C)n1-c1ccc(OC(F)F)cc1	PP1 counter 16 (no result: Beta cell apopt)
O=C(NCCc1nc2ccccc2[nH]1)/C(=C/c1ccc2c(c1)OCO2)NC(=O)c1ccc(Cl)cc1Cl	none
Cc1cc(Br)cc(Br)c1OCC(=O)NNC(=O)c1ccoc1C	none
O=C(COc1ccc([N+](=O)[O-])cc1)Nc1nnc(-c2cccnc2)s1	none
O=C(c1cc(COc2cccc3cnccc23)on1)N1CCCC(CCCO)C1 (configuration not stated)	Beta cell apopt 117.0
CC(C)CC1NC(=O)N(CC(=O)N2c3ccccc3NC(=O)C2(C)C)C1=O (configuration not stated)	none
O=c1ccc(-c2ccc(S(=O)(=O)N3CCCCC3)o2)n[nH]1	none
Cc1ccc(SCC(=O)NC2CCCCCC2)cc1	none (no result: Beta cell apopt)
CCCCCCCOc1ccc(OC(=O)c2cccnc2)cc1	CSC inhib 96
CCOC(=O)c1ccc(NC(=O)c2ccc(CO)c(C(=O)NC3CCN(C(=O)OCC)CC3)c2)cc1	Calb FLC 104
O=C(CSc1ccc2ccccc2c1Br)Nc1cccc(S(=O)(=O)NC2=NCCCCC2)c1	CSC inhib 91
CC(Sc1ccc(Cl)cc1)C(=O)Nc1ccc(S(=O)(=O)N2CCOCC2)cc1 (configuration not stated)	none
O=[N+]([O-])c1ccc(N/N=C/c2ccc[nH]2)cc1	CSC inhib 88.4 (no result: Calb FLC, Mdm2-MdmX inh)
COc1ccc(S(=O)(=O)NC(CC(C)C)C(=O)NC(C)c2cccs2)cc1 (configuration not stated)	none (no result: Calb FLC, CSC inhib)
CN(C)S(=O)(=O)c1ccc(N2CCCC2)c(C(=O)N2CCN(c3ccc([N+](=O)[O-])cc3)CC2)c1	none
CCOc1ccc(C(=O)NC(C(=O)NCc2cccnc2)C(C)C)cc1 (configuration not stated)	none
CC(C)(C)c1ccc(/C=C/C(=O)c2ccc(NC3=NCCCS3)cc2)cc1	CSC inhib 99 (no result: Calb FLC)
Cc1ccc(S(=O)(=O)/N=C2\C=C(Nc3cccc(C(=O)O)c3)C(=O)c3ccccc32)cc1	none (no result: CSC inhib)
CCOC(=O)C(=NCCCN1CCOCC1)NNc1cccc(C(F)(F)F)c1	Calb FLC 129, CSC inhib 86
Cc1nn(Cc2ccc(Cl)cc2)c(C)c1NC(=O)c1cc(-c2ccc3c(c2)OCO3)on1	CSC inhib 83
CCOC(=O)N1CCN(c2ccc(S(=O)(=O)N(Cc3ccccc3)Cc3ccccc3)cn2)CC1	Beta cell apopt 104
COc1cccc(N2CCN(C(=O)c3ccc(CS(=O)c4ccc(Cl)cc4)o3)CC2)c1 (configuration not stated)	none
NNC(=O)c1cnn(-c2ccccc2)c1-n1cccc1	none
CC(C)CN1CCNC(=O)C1CC(=O)NCCCN1CCCc2ccccc21 (configuration not stated)	none
O=C(c1ccccc1)c1coc2c1C(=O)c1ccccc1C2=O	none
Cc1ccc(S(=O)(=O)N2CCC(c3nc4c(nnn4Cc4ccccc4)c(=O)[nH]3)CC2)cc1	PP1 counter 16
C(=N\Nc1nc2ccccc2[nH]1)/c1c[nH]c2ccccc12	Beta cell apopt 118.7
CCOC(=O)C1=C(C)OC(N)=C(C#N)C1c1cc(OC)c2c(c1)OCO2 (configuration not stated)	none
Cc1ccc(NC(=O)CCC(=O)N/N=C/c2ccc(O)cc2O)cc1	none
Cn1cccc1CC(=O)N/N=C\c1c2ccccc2cc2ccccc12	PP1 counter 15.9
CCOC(=O)C1=C(N)Oc2cc(O)ccc2C1c1cccnc1 (configuration not stated)	none
O=C(NCCCc1ccccc1)N1CCOCC1	none
Cc1ccc([N+](=O)[O-])c(OCCN2CCCCCC2)c1	Beta cell apopt 78.8
O=S(=O)(Nc1nc2ccccc2nc1Cl)c1cccc(C(F)(F)F)c1	none
CC(C)n1c(N2CCN(C(=O)Nc3ccc(Cl)cc3)CC2)nc2ccccc21	Calb FLC 73
Nc1ncnc2c1ncn2[C@@H]1O[C@H](CNC(=O)[C@@H](N)COCc2ccccc2)[C@@H](O)[C@H]1O	none (no result: PP1 counter, PP5 inh, Calb FLC, Beta cell apopt, CSC inhib)
CC12CCC(C/C1=N\OC(=O)c1c(F)cccc1F)C2(C)C (configuration not stated)	none
O=C(NCc1ccccc1)C1=C[C@H](c2csc3ccccc23)C[C@H](OCCCCO)O1	Beta cell apopt 74.8
C=CCc1cccc(CNc2nc3ccccc3n2CCC)c1O	CSC inhib 102.2
Cc1c(Cc2ccccc2)c(=O)oc2c(C)c(OCC(=O)Nc3ccc(C#N)cc3)ccc12	none
CCOc1ccc(C(=O)NCCCN2CCOCC2)cc1OCC	none
COc1ccc(/C=N/NC(=O)c2cc(O)c(O)c(O)c2)cc1Cn1cc([N+](=O)[O-])cn1	Calb FLC 96.7 (no result: PP1 counter, PP5 inh, Mdm2-MdmX inh, Beta cell apopt, CSC inhib)
Cc1ccc2nc(NC(=O)CN3C(=O)NC4(CCCCC4)C3=O)sc2c1	none
COc1cccc(OCc2nc3ncc(Br)cc3[nH]2)c1	none
CCOC(=O)C1(CCCc2ccccc2)CCN(C(=O)C2CCCN(C(N)=O)C2)CC1 (configuration not stated)	none
CCCCc1nc2cc(Cl)ccc2o1	none (no result: CSC inhib)
CNc1nc(C)cc(C)c1S(=O)(=O)c1ccc(C)cc1	Calb FLC inconclusive
CCn1c(SCC(=O)Nc2cc(Cl)ccc2OC)nnc1C1CC1	none
CSc1cnc2c(N)nc(N(C)C)nc2n1	Calb FLC 95
COc1cc(/C=C(\C#N)c2nc3ccccc3s2)cc([N+](=O)[O-])c1O	Calb FLC 87.9 (no result: PP1 counter, PP5 inh, Beta cell apopt, CSC inhib)
O=c1cc(N2CCCCC2)c(-c2ccccc2)nn1Cc1ccccc1Cl	none
O=C(Nc1ccc(CN2CCCCC2)cc1)c1sc2ccccc2c1Cl	none
O=c1[nH][nH]c(C(F)(F)F)c1/C=N/N1CCOCC1	none
CNC(=O)c1[nH]cnc1C(=O)N[C@@H](CCCCNC(=O)OC(C)(C)C)C(=O)OC(C)(C)C	none
COc1ccc(-c2sc3cc4c(cc3c2C#CC2(O)CCCCC2)OCO4)cc1	CSC inhib 112.0 (no result: Calb FLC)
Nc1cc(OC(=O)c2cccs2)nn1S(=O)(=O)c1ccccc1	PP1 counter 15 (no result: CSC inhib)
CCOc1cc(/C=C2\SC(=S)N(NS(=O)(=O)c3ccccc3)C2=O)ccc1O	Calb FLC 88
Cc1ccc(NC(=O)Cn2ccc([N+](=O)[O-])n2)cc1C	none
CCOC(=O)c1c(CSc2ccccc2)n(C)c2cc(Br)c(OCC(O)CNC(CO)(CO)CO)cc12 (configuration not stated)	CSC inhib 100 (no result: Mdm2-MdmX inh)
Cc1ccc(C)c(S(=O)(=O)Nc2cc(SCC(=O)O)c(O)c3ccccc23)c1	Beta cell apopt 130 (no result: Calb FLC, Mdm2-MdmX inh)
CCc1ccc2oc(-c3ccc(OC)cc3)cc(=Nc3c(C)n(C)n(-c4ccccc4)c3=O)c2c1	Calb FLC 71.3
CCOC(=O)/C(C#N)=C/c1cc(C)n(-c2ccc(Br)cc2)c1C	none
COc1ccc(-c2cn(Cc3ccc(C(=O)c4ccccc4)cc3)nn2)cc1	Beta cell apopt 106
O=C(CCN1C(=O)/C(=C\c2ccccc2)SC1=S)NNC(=O)c1ccccc1O	none

Bioassay records from PubChem BioAssay.
